Measured values as given in PubChem BioAssay (NCI).
The panel holds about 83,000 compounds, 20% with a hit somewhere; the sample as a whole holds those more often.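 Note: values are percent growth. 100 is the growth of untreated cells, values between 100 and 0 indicate rising inhibition; between -100 and 0 indicates cell death.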 A number with no mark means an inactive call. Activity calls are given as the source filed them. How the source made its calls: active means growth percent below 10; inactive means the rest.

Tested on: 786-0 renal
Assay: NCI-60 one-dose screen, 48 h (100 = growth as untreated, 0 = no growth, -100 = all killed)
Conditions: 10 µM unless noted

| SMILES | growth |
| --- | --- |
| C[C@@H]1O[C@@H](O[C@@H]2C[C@H](c3ccc4c(c3O)C(=O)C3=C(C4=O)[C@@]4(O)C(=O)C[C@](C)(O)C[C@@]4(O)C=C3)O[C@H](C)[C@H]2O)CC[C@@H]1O[C@H]1C[C@@H](O)[C@H](O)[C@@H](C)O1 | 103% |
| CC(=O)OC(c1ccccc1)C1CCOC1=O (centres undefined) | 94.8% |
| C=CCN1C(=O)c2cccc3c(N4CCOCC4)ccc(c23)C1=O | 26.2% |
| O=C(CCSc1nnc2n(Cc3ccccc3)c(=O)c3c4c(sc3n12)CCCC4)N1CCN(c2ccccc2)CC1 | 102% |
| CC1=CCC(OC(=O)C(C)(C)CC(O)(C(C)O)C(O)C2(C)C=CC(Cc3ccc(C(C)C)cc3)(C(C)C)CC2)(C(C)C)CC1 (centres undefined) | 99.9% |
| c1ccc(CCNc2c3ccccc3nc3ccccc23)cc1 | 38.1% |
| CCCCNc1nnc2n(Cc3ccccc3)c(=O)c3c4c(sc3n12)CCCC4 | 47.6% |
| COc1ccc2cc(-c3ccnc4c(N=Nc5ccc(Cl)cc5)c(N)nn34)ccc2c1 | 106% |
| CCO/C=N/C1=C(C#N)C(c2ccc(F)cc2)c2sc3c(F)cccc3c2O1 (centres undefined) | 35.2% |
| COc1cc2nc3sc(C(=O)Nc4ccc(C(=O)OC(C)C)cc4)c(C(=O)Nc4ccc(Cl)cc4C)n3c(=O)c2cc1OC | 53.6% |
| O=C(c1c[nH]c2ccccc12)c1n[nH]c(=S)n1-c1cccc(Br)c1 | 103% |
| O=c1cc(-c2ccccc2)[nH]c2ncc(-c3ccc(F)cc3)n12 | 79.5% |
| Clc1c(Cl)[n+](Cc2ccc3ccccc3c2)cn1Cc1ccc2ccccc2c1 | -8.06% (active) |
| COc1ccc(/C=C/C(=O)c2cc(OC)c(OC)c(OC)c2)cc1OCC(=O)Nc1nc2ccc(OC(F)(F)F)cc2s1 | 58.9% |
| COc1cccc(Nc2ncnc3cc(NC(=O)CCl)ccc23)c1 | -89.7% (active) |
| COc1cc(/C=C/C(=O)c2ccc(-n3cc(CN4CCN(c5cc6c(cc5F)c(=O)c(C(=O)O)cn6C5CC5)CC4)nn3)cc2)ccc1O | 53.9% |
| C=C(C)[C@@H]1CCC[C@]2(C(=O)O)CC[C@]3(C)[C@@H](CC[C@@H]4[C@@]5(C)C/C(=C/c6ccncc6)C(=O)C(C)(C)[C@@H]5CC[C@]43C)[C@@H]12 | 39.8% |
| O=C(N/N=C\c1cccc([N+](=O)[O-])c1)N/N=C/c1cccc([N+](=O)[O-])c1 | 111% |
| O=C(Cn1nnc2ccccc21)N/N=C/c1c[nH]c2ccccc12 | 58% |
| Cn1cc(-c2csc(-c3c[nH]c4ccc(F)cc34)n2)c2ccnc(Cl)c21 | 57.6% |

| SMILES | growth |
| --- | --- |
| CCNC(=O)Oc1ccc(/C(=C(/CC)Cc2ccccc2)c2ccc(OCCN3CCCC3)cc2)cc1 | 91.2% |
| CC(=O)c1sc2sc(C(C)=O)c(C)c2c1C | 89.2% |
| CN1C(=O)/C(=C/c2ccc(C(=O)Nc3ncc(Cc4cccc(Cl)c4)s3)cc2)SC1=S | 63.4% |
| COc1ccc(C2=CC(c3cc(OC)c(OC)c(OC)c3)n3ncnc3N2)cc1 (centres undefined) | 17.9% |
| Cc1ccc(Cl)cc1NC(=O)c1sc2nc3c(cc2c1N)C(=O)CCC3 | 89.3% |
| COc1ccc(/C=C/C(c2cc(OC)c(OC)c(OC)c2)n2cncn2)cc1 (centres undefined) | 39.6% |
| Cc1ncc(C(=O)Nc2ccc(CN3CCN(C)CC3)c(C(F)(F)F)c2)cc1C#Cc1cnc(N)c2ncccc12 | -71.4% (active) |
| Cc1ccc(C(=O)c2ccc(CC(=O)NN3C(=O)c4ccccc4C3=O)n2C)cc1 | 103% |
| CN(C)CCCC1(c2ccc(F)cc2)OCc2cc(-c3ccc4cc[nH]c4c3)ccc21 (centres undefined) | 78.1% |
| O=C(/C=C/c1cccc(Cl)c1Cl)Nc1ncc(Cc2ccccc2Cl)s1 | 68.7% |
| O=C(Nc1ccc(Cl)cc1)Oc1c(Cl)c(Cl)c(Cl)c(Cl)c1Cl | 94.7% |
| CCCCNC(=O)c1cc([N+](=O)[O-])cc(C2CCCCC2)c1O | 40.7% |
| O=C1NC(=O)/C(=C/c2c(-c3ccccc3)nc3sc(COc4ccccc4)nn23)S1 | 81.6% |
| COc1ccc2c(c1)c(/C(O)=C1\COC(=O)C1=O)cn2Cc1ccc(F)cc1 | 96.1% |
| CCN(CC)CCN1C(=O)c2cccc3c(/C=C/CN4C(=O)c5cccc6cccc(c56)C4=O)ccc(c23)C1=O | -9.45% (active) |
| O=C(CCCCCCN1CC(=O)N2[C@H](c3ccc(Br)cc3)c3[nH]c4ccccc4c3C[C@@H]2C1=O)NO | 89.1% |
| NNCCc1ccc(NC(=O)CCCc2ccc(C(=O)Nc3ccccc3N)cc2)cc1 | 81.6% |
| Cc1cccc[n+]1C1c2ccccc2-c2ccccc21 | 90.7% |
| CN(C)S(=O)(=O)Oc1ccc(-c2sc3cc(OS(=O)(=O)N(C)C)ccc3c2C(=O)c2ccc(OCCN3CCCCC3)cc2)cc1 | 21.5% |
